Screens (PubChem)
Mcl-1 Bim block = human Bim-Mcl-1 interaction inhibition; inhibition, % at 10 µM; Bead-based flow cytometry, Bim peptide-Mcl-1 binding; 190,000 compounds, 0.1% hits; Q07820; AID 1009; in the data active means inhibition above about 40%
Mcl1 Bid PPI = Mcl-1/Bid interaction inhibition. Q07820. TR-FRET Mcl-1/Bid-Dy647 peptide binding, 1536-well. inhibition, % at 21.7 µM. 220,000 compounds, 0.97% hits;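 active means compounds that cut the binding signal by more than half at the single screening dose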;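 further: His-tagged Mcl-1 with europium anti-His antibody binding Bid BH3 peptide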
Bcl-xL primary = inhibitors of human Bcl-xL | Q07817 | GST-Bcl-xL / FITC-Bim BH3 peptide fluorescence polarization | inhibition, % at 10.9 µM | 320,000 compounds, 0.7% hits;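 active means inhibition above the mean of all tested compounds plus 3 SD, cutoff set per campaign, cut at about 30% in these data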;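 further: inhibitors lower millipolarization by displacing the labeled peptide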
Target sequence (Q07817 whole entry, looked up): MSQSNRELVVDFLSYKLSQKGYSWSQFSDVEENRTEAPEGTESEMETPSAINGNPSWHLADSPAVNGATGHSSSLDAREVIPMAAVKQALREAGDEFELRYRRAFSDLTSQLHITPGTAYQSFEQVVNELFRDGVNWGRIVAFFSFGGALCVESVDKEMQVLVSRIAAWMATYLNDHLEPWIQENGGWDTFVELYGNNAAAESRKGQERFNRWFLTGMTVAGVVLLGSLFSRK
Mcl1 Noxa PPI = disrupts binding of human Mcl-1 to Noxa peptide. inhibition, % at 21.7 µM. 220,000 compounds, 1.5% hits. TR-FRET Mcl-1/Noxa peptide binding, 2 h. Q07820;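 active means compounds that cut the protein-peptide binding signal by more than 50% relative to plate controls in a single-dose test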;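 further: His-tagged Mcl-1 with rhodamine Noxa BH3 peptide and terbium anti-His antibody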
GLD-1 TGE inh = GLD-1-TGE RNA interaction inhibition (C. elegans); Q17339; purified GLD-1 + fluorescein TGE RNA, fluorescence polarization; inhibition, % at 5.96 µM; 320,000 compounds, 0.44% hits; AID 2280;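 active means percent inhibition above a per-plate cutoff, the plate mean of test compounds plus 3 SD, cut at about 30% in these data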
Target sequence (Q17339 whole entry, looked up): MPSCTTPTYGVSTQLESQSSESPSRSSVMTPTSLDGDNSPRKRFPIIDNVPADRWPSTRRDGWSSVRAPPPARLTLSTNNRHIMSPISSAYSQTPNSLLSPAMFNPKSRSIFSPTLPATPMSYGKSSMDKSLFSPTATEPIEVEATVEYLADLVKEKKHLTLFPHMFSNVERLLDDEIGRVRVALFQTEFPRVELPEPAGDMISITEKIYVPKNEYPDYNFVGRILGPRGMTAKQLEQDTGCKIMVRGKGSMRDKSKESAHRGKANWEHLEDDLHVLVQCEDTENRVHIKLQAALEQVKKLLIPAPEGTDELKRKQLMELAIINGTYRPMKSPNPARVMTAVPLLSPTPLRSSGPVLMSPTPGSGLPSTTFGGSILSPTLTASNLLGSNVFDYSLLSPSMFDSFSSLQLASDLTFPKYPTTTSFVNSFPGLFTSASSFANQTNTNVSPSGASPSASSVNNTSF
MCL1-BIM inh = inhibitors of human MCL1 binding to BIM-BH3 peptide; inhibition, % at 10.9 µM; 320,000 compounds, 0.68% hits; Q07820; GST-MCL1 / FITC-Bim-BH3 fluorescence polarization; AID 2057;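 active means inhibition above the mean inhibition of all tested compounds plus 3 SD, set per campaign, cut at about 40% in these data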;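 further: higher means more loss of mP so more displacement of Bim peptide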
Bcl-xL conf = counter-screen for MCL1 inhibitors: confirmation of human Bcl-xL inhibitors; shares compounds with MCL1-BIM inh; GST-Bcl-xL / FITC-Bim BH3 peptide FP binding; inhibition, % at 10.9 µM; 1,700 compounds, 54% hits; AID 2166;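 active means inhibition above a cutoff equal to the mean inhibition of all tested compounds plus 3 SD, cut at about 30% in these data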
MCL1 inh confirm = confirmation of human MCL1 and BIM-BH3 interaction inhibitors; shares compounds with MCL1-BIM inh; AID 2168; inhibition, % at 10.9 µM; GST-MCL1 / FITC-Bim-BH3 fluorescence polarization; 1,700 compounds, 61% hits;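 active means inhibition above the average of all tested compounds plus 3 SD, cut at about 40% in these data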
GLD1 RNA confirm = GLD-1 TGE RNA interaction inhibition, confirmation | GLD-1/FL-TGE RNA fluorescence polarization, biochemical | 550 compounds, 10% hits | AID 2459 | shares compounds with GLD-1 TGE inh | inhibition, % at 5.96 µM;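 active means average inhibition across triplicates above the hit cutoff set in the primary screen, cut at about 32% in these data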
Each line names hits and unclear results; the compound was inactive in the other large screens (follow-up assays come after a bar, where shown). This is a sample that favours compounds with a hit; in the whole collection about 2.3% have one here.

COc1ccccc1CNCC(=O)Nc1ccc(N(C)C)cc1	Bcl-xL primary 71, GLD-1 TGE inh 50, MCL1-BIM inh 86 (no result: Mcl-1 Bim block, Mcl1 Bid PPI, Mcl1 Noxa PPI) | Bcl-xL conf 61 | MCL1 inh confirm 61 | GLD1 RNA confirm inactive
Cc1ccc(N2CCN(c3ccc(NCc4nc5ccccc5n4C)cc3)CC2)cc1	Bcl-xL primary 74, GLD-1 TGE inh 63, MCL1-BIM inh 90 | Bcl-xL conf 52 | MCL1 inh confirm 48 | GLD1 RNA confirm 63
N#CC(c1nc2ccccc2nc1N1CCCC1)S(=O)(=O)c1ccccc1 (stereo not given)	Bcl-xL primary 66, GLD-1 TGE inh 40, MCL1-BIM inh 70 | Bcl-xL conf 75 | MCL1 inh confirm 76 | GLD1 RNA confirm inactive
CC(=O)C1=C(C)OC(N)=C(C#N)C1c1ccco1 (stereo not given)	Bcl-xL primary 60, GLD-1 TGE inh 39, MCL1-BIM inh 59 | Bcl-xL conf inactive | MCL1 inh confirm inactive | GLD1 RNA confirm inactive
CCC(C)c1ccccc1NC(=O)C(C)N(C)Cc1cccc(OC)c1 (stereo not given)	none
N#C/C(=C\c1ccccn1)c1nc2ccccc2s1	none
CC(C)CNc1nc(SCC(=O)Nc2ccccc2)nc(N2CCOCC2)n1	none
CC(NCC1COc2ccccc2O1)C1COc2ccccc2O1 (stereo not given)	none (no result: Mcl-1 Bim block, Mcl1 Bid PPI, Mcl1 Noxa PPI)
CCOc1ccc(OCCC(=O)N2CCN(S(=O)(=O)c3cccc(F)c3)CC2)cc1	none (no result: Mcl-1 Bim block, Mcl1 Bid PPI, Mcl1 Noxa PPI)
O=C1NC(=S)CN1c1ccccc1	Bcl-xL primary 70, GLD-1 TGE inh 69, MCL1-BIM inh 79 (no result: Mcl-1 Bim block) | Bcl-xL conf inactive | MCL1 inh confirm inactive | GLD1 RNA confirm inactive
O=C(CSC1=Nc2ccccc2C2=NC(CC(=O)NC3CCCCC3)C(=O)N12)NCc1ccco1 (stereo not given)	Bcl-xL primary 61, GLD-1 TGE inh 35, MCL1-BIM inh 63 | Bcl-xL conf 46 | MCL1 inh confirm 56 | GLD1 RNA confirm inactive
N#CC(=C=[N-])C1=C(C#N)C(c2ccccc2F)C([n+]2ccccc2)C(O)(C2CC2)N1 (stereo not given)	none
CC(C)CCNc1c(-c2cccs2)nc2ccccn12	Bcl-xL primary 75, GLD-1 TGE inh 46, MCL1-BIM inh 68 | Bcl-xL conf 46 | MCL1 inh confirm 69 | GLD1 RNA confirm inactive
O=C1NC(=S)N/C1=C/c1cc2c(cc1[N+](=O)[O-])OCO2	Bcl-xL primary 53, GLD-1 TGE inh 42, MCL1-BIM inh 67 (no result: Mcl-1 Bim block, Mcl1 Bid PPI, Mcl1 Noxa PPI) | Bcl-xL conf inactive | MCL1 inh confirm inactive | GLD1 RNA confirm inactive
Cc1ccnc(Nc2nc(-c3ccc(Cl)cc3)cs2)c1	GLD-1 TGE inh 32, MCL1-BIM inh 52 (no result: Mcl-1 Bim block, Mcl1 Bid PPI, Mcl1 Noxa PPI) | Bcl-xL conf inactive | MCL1 inh confirm inactive | GLD1 RNA confirm inactive
Cc1cc(C)cc(N(CCC#N)C(=O)CSc2ncnc3sccc23)c1	none (no result: Mcl-1 Bim block, Mcl1 Bid PPI, Mcl1 Noxa PPI)
COc1ccc(NS(=O)(=O)c2ccc(Cl)s2)cn1	Bcl-xL primary 72, GLD-1 TGE inh 50, MCL1-BIM inh 78 (no result: Mcl-1 Bim block) | Bcl-xL conf 72 | MCL1 inh confirm 94 | GLD1 RNA confirm 54
O=c1c2ccccc2nc2n1CC/C2=C/N1CCN(c2cccc(C(F)(F)F)c2)CC1	Bcl-xL primary 50, GLD-1 TGE inh 42, MCL1-BIM inh 56 | Bcl-xL conf inactive | MCL1 inh confirm inactive | GLD1 RNA confirm inactive
CCOC(=O)[C@H]1[C@H]2COc3cc(OC)ccc3[C@@H]2N2C(=O)CN(Cc3ccco3)C(=O)[C@@]12C	none (no result: Mcl-1 Bim block, Mcl1 Bid PPI, Mcl1 Noxa PPI)
Nc1cc(N)nc(SCC(=O)N2CCN(S(=O)(=O)c3ccccc3)CC2)n1	none (no result: Mcl-1 Bim block)
N#CC1=C(N)C(C#N)(C#N)[C@H](c2c(F)cccc2F)[C@H]2CC3(CC=C12)OCCO3	Bcl-xL primary 58, GLD-1 TGE inh 55, MCL1-BIM inh 62 | Bcl-xL conf 35 | MCL1 inh confirm inactive | GLD1 RNA confirm inactive
Cc1ccc(NC(=O)Cn2ccc([N+](=O)[O-])n2)cc1Cl	none
CCOC(=O)C1=C(C)NC(C)=C(C(=O)OCC)C1C(=O)OCC(N)=O	Bcl-xL primary 77, GLD-1 TGE inh 57, MCL1-BIM inh 110 | Bcl-xL conf inactive | MCL1 inh confirm inactive | GLD1 RNA confirm inactive
COC(=O)C1=C(C)OC(N)=C(C#N)C1c1ccco1 (stereo not given)	none
O=C(COc1cccc2cccnc12)N/N=C/c1ccccc1O	none (no result: Mcl-1 Bim block)
CC1(C)CC(=O)C(C=Nc2ccc(O)c(N=CC3=C(O)CC(C)(C)CC3=O)c2)=C(O)C1	none
CCOC(=O)Cn1c(=O)c(-c2cc(Br)ccc2N)nc2ccccc21	Bcl-xL primary 70, GLD-1 TGE inh 37, MCL1-BIM inh 82 (no result: Mcl-1 Bim block) | Bcl-xL conf 108 | MCL1 inh confirm 132 | GLD1 RNA confirm 50
O=C(O)c1ccc2c(c1)C(=O)/C(=C/c1ccccc1)C2=O	Bcl-xL primary 77, Mcl1 Noxa PPI 64, GLD-1 TGE inh 46, MCL1-BIM inh 92 | Bcl-xL conf 45 | MCL1 inh confirm 66 | GLD1 RNA confirm inactive
CCCS(=O)(=O)NCc1ccc2c(c1)cc(C)n2C	none
Cc1ccc(/C=N/n2cnc3sc(-c4ccccc4)cc3c2=O)o1	Bcl-xL primary 124, GLD-1 TGE inh 65, MCL1-BIM inh 67 | Bcl-xL conf inactive | MCL1 inh confirm inactive | GLD1 RNA confirm inactive
CC(C)Sc1nnc(SCC(=O)NCCCN2CCCC2=O)s1	none (no result: Mcl-1 Bim block, Mcl1 Bid PPI, Mcl1 Noxa PPI)
C1=C(c2ccc(-c3ccccc3)cc2)Nc2ncnn2C1c1ccco1 (stereo not given)	none (no result: Bcl-xL primary, GLD-1 TGE inh, MCL1-BIM inh)
N#CC1=C(N)C(C#N)(C#N)C(c2cccnc2)C2COCC=C12 (stereo not given)	none
O=C(COc1ccc(Br)cc1)Nc1ccncc1	none
Cc1cc2ccccc2n1CCNC(=O)COc1ccccc1	Bcl-xL primary 41, GLD-1 TGE inh 72, MCL1-BIM inh 63 | Bcl-xL conf inactive | MCL1 inh confirm inactive | GLD1 RNA confirm inactive
CCC(C)[C@H](NC(=O)C1CC(=O)N(c2ccc3c(c2)OCCO3)C1)C(=O)NC1CCCC1 (stereo not given in full)	none (no result: Mcl-1 Bim block, Mcl1 Bid PPI, Mcl1 Noxa PPI)
NS(=O)(=O)c1ccc(CCNC(=O)Cc2ccc(Cl)cc2)cc1	none (no result: Mcl-1 Bim block, Mcl1 Bid PPI, Mcl1 Noxa PPI)
COc1ccc2[nH]c(C)c(CCN(Cc3cccs3)C(=S)Nc3cccc(F)c3)c2c1	Bcl-xL primary 59, GLD-1 TGE inh 53, MCL1-BIM inh 63 | Bcl-xL conf inactive | MCL1 inh confirm inactive | GLD1 RNA confirm inactive
CCN(CC)C(=O)c1[nH]cnc1C(=O)N[C@@H](Cc1ccccc1)C(=O)OC(C)(C)C	none (no result: Mcl-1 Bim block, Mcl1 Bid PPI, Mcl1 Noxa PPI)
COc1ccc(S(=O)(=O)C(C#N)c2nc3ccccc3nc2N2CCCCC2)cc1 (stereo not given)	Bcl-xL primary 68, GLD-1 TGE inh 69, MCL1-BIM inh 79 | Bcl-xL conf inactive | MCL1 inh confirm inactive | GLD1 RNA confirm inactive
